GPR151 activ – activators of human GPR151 | AID 1508602 | 650,000 tested, 1% active | activation, % at 11.2 µM | PathHunter beta-arrestin GPR151 cells, luminescence; in the data active = activation above about 4.9%
FBW7 act – activators of human E3 ligase FBW7 | Q969H0 | AlphaScreen FBW7–phospho-cyclin E peptide binding, activator screen | normalized activity (activation), % at 26.1 µM | 650,000 tested, 0.13% active; in the data active = normalized activity above about 1.9%;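 note: purified mutant Fbw7 with reduced substrate affinity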
Target sequence (Q969H0 whole entry, looked up): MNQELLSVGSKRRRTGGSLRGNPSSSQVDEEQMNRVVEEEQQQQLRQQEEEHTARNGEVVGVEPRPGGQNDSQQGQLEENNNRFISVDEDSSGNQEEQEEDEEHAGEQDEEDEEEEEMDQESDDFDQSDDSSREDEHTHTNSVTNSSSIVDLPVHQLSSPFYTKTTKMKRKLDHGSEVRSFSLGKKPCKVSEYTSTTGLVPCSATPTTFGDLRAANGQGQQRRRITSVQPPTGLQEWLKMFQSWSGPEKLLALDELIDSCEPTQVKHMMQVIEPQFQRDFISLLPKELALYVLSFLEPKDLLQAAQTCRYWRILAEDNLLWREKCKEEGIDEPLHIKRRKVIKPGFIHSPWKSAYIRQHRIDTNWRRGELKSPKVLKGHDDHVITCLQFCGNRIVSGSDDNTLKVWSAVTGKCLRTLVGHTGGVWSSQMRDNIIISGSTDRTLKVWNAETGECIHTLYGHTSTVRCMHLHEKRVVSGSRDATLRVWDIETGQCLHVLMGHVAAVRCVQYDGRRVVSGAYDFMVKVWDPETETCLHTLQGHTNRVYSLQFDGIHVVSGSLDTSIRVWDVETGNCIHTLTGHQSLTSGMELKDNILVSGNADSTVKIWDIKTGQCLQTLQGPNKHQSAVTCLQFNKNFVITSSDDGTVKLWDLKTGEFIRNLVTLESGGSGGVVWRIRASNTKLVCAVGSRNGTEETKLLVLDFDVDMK
TEAD-YAP block – TEAD-YAP interaction inhibition; HEK-TIYL cells, TEAD-Gal4/YAP UAS-luciferase luminescence; 640,000 tested, 1.4% active; inhibition, % at 9.12 µM; in the data active = inhibition above about 32%
MITF inh – inhibitors of human MITF. AID 1259374. 650,000 tested, 0.91% active. O75030. inhibition, % at 2.6 µM. AlphaScreen MITF homodimerization, bead proximity signal; in the data active = inhibition above about 50%
MITF inh conf – human MITF inhibition, confirmation; 4,700 tested, 16% active; shares compounds with MITF inh; AlphaScreen MITF homodimerization, biotin/His-MITF beads; inhibition, % at 2.6 µM;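 active = inhibition above a cutoff derived from the DMSO control wells, cut at about 28% in these data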;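 note: inhibitors lower the bead chemiluminescence by keeping MITF from dimerizing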
AlphaScreen DR – AlphaScreen optical interference, dose response counter-screen. 480 tested, 6% active. IC50, µM. AID 1259373. shares compounds with MITF inh. AlphaScreen optical interference counterscreen, cell-free; call rule not given here
AS interf ctr – optically interferes with AlphaScreen signal; inhibition, % at 2.6 µM; LysRS AlphaScreen counterscreen, signal interference, triplicate; AID 1259376; shares compounds with MITF inh; 4,700 tested, 7.6% active;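 active = inhibition above a cutoff derived from the DMSO control wells, cut at about 30% in these data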
Numbers stand for hits. Most compounds without a hit are left out; they make up all but 3.5% or so of the library.

What do the screens show for `CN1CCN(CC(=O)Nc2ccc(C(F)(F)F)cc2)CC1`?
GPR151 activ: inactive; FBW7 act: inactive; TEAD-YAP block: inactive; MITF inh: 67; MITF inh conf: inactive; AS interf ctr: inactive

Results for COc1ccc(OC)c(CN2CCN(Cc3cc(OC)c(OC)cc3[N+](=O)[O-])CC2)c1 ?
GPR151 activ: inactive; FBW7 act: inactive; TEAD-YAP block: inactive; MITF inh: 72; MITF inh conf: inactive; AS interf ctr: inactive

What do the screens show for `CCC(C)c1ccccc1OCCCN1CCN(CC)CC1` (stereo not drawn)?
GPR151 activ: inactive; FBW7 act: inactive; TEAD-YAP block: inactive; MITF inh: 63; MITF inh conf: inactive; AS interf ctr: inactive

Results for N#Cc1ccsc1NC(=O)CNCC1CCCO1 (stereo not drawn) ?
GPR151 activ: inactive; FBW7 act: inactive; TEAD-YAP block: inactive; MITF inh: 60; MITF inh conf: inactive; AS interf ctr: inactive

What do the screens show for `c1cncc(CN2CCN(Cc3ccc4ccccc4c3)CC2)c1`?
GPR151 activ: inactive; FBW7 act: inactive; TEAD-YAP block: inactive; MITF inh: 81; MITF inh conf: inactive; AS interf ctr: inactive

How did Cc1cccc(NC(=O)CC(C)(C)C)c1C do in these assays?
GPR151 activ: inactive; FBW7 act: inactive; TEAD-YAP block: inactive; MITF inh: inactive

Results for c1ccc(-c2cc(N3CCCCC3)nc(-c3cccnc3)n2)cc1 ?
GPR151 activ: inactive; FBW7 act: inactive; TEAD-YAP block: inactive; MITF inh: inactive

How did OCCN1CCN(c2cc(-c3ccccn3)nc(-c3ccccc3)n2)CC1 do in these assays?
GPR151 activ: inactive; FBW7 act: inactive; TEAD-YAP block: inactive; MITF inh: inactive

What do the screens show for `Cc1cc(C(=O)N/N=C/c2c(O)ccc3cc([N+](=O)[O-])ccc23)n[nH]1`?
GPR151 activ: inactive; FBW7 act: inactive; TEAD-YAP block: inactive; MITF inh: inactive

How did O=C(OC1CCOC1=O)c1cc(-c2ccco2)nc2ccccc12 (stereo not drawn) do in these assays?
GPR151 activ: inactive; FBW7 act: inactive; TEAD-YAP block: inactive; MITF inh: 75; MITF inh conf: 76; AlphaScreen DR: inactive; AS interf ctr: inactive

How did CC(C)CC(N)C(=O)NC(C)C(=O)O (stereo not drawn) do in these assays?
GPR151 activ: inactive; FBW7 act: inactive; TEAD-YAP block: inactive; MITF inh: inactive

What do the screens show for `O=C(Nc1ccccc1C(F)(F)F)c1ccc(NC(=O)c2ccccc2C(=O)O)cc1`?
GPR151 activ: inactive; FBW7 act: inactive; TEAD-YAP block: inactive; MITF inh: 56; MITF inh conf: inactive; AS interf ctr: inactive

What do the screens show for `Cc1c(Cl)cccc1NC(=O)CC(NCc1ccccn1)C(=O)O` (stereo not drawn)?
GPR151 activ: inactive; FBW7 act: inactive; TEAD-YAP block: inactive; MITF inh: 90.2; MITF inh conf: 61.8; AS interf ctr: 100.3

Results for CCNc1ccc(C(=O)OCC(=O)OC(C)(C)C)cc1[N+](=O)[O-] ?
GPR151 activ: inactive; FBW7 act: inactive; TEAD-YAP block: inactive; MITF inh: inactive

Results for O=C(CNC1CCCCC1)Nc1c2c(nc3c1CCC3)CCCC2 ?
GPR151 activ: inactive; FBW7 act: inactive; TEAD-YAP block: inactive; MITF inh: 74.3; MITF inh conf: inactive; AS interf ctr: inactive

How did COc1ccc(NCc2ccc(C(=O)O)o2)cc1 do in these assays?
GPR151 activ: inactive; FBW7 act: inactive; TEAD-YAP block: inactive; MITF inh: inactive

What do the screens show for `CCN1CCN(c2ncn(-c3ccc(Nc4nccc(-c5cc(C#N)cc(N6CCOCC6)c5)n4)cc3)n2)CC1`?
GPR151 activ: inactive; FBW7 act: inactive; TEAD-YAP block: inactive; MITF inh: inactive

What do the screens show for `O=C(NC1CC1)c1ccc(-c2nc(Nc3ccc(Oc4ccccc4)cc3)c3ncn(-c4ccsc4)c3n2)cc1`?
GPR151 activ: inactive; FBW7 act: inactive; TEAD-YAP block: inactive; MITF inh: inactive

What do the screens show for `CCSc1ccccc1C(=O)Nc1cccnc1`?
GPR151 activ: inactive; FBW7 act: inactive; TEAD-YAP block: inactive; MITF inh: inactive

Results for COCCNC(=S)NNC(=O)C1(C)CC1(Cl)Cl (stereo not drawn) ?
GPR151 activ: inactive; FBW7 act: inactive; TEAD-YAP block: inactive; MITF inh: inactive

How did O=Nc1onc(-c2ccc([N+](=O)[O-])cc2)c1NO do in these assays?
GPR151 activ: inactive; FBW7 act: inactive; TEAD-YAP block: inactive; MITF inh: inactive

Results for Nc1ccc(S(=O)(=O)N2CCOC3CCCCC32)cc1 (stereo not drawn) ?
GPR151 activ: inactive; FBW7 act: inactive; TEAD-YAP block: inactive; MITF inh: 76; MITF inh conf: inactive; AS interf ctr: inactive

What do the screens show for `O=C(O)c1ccc(/C=C2/NC(=O)N(c3ccc(Cl)cc3)C2=O)cc1`?
GPR151 activ: inactive; FBW7 act: inactive; TEAD-YAP block: inactive; MITF inh: inactive

Results for CCN1CCN(CCOCCOc2ccc(CCC(C)=O)cc2)CC1 ?
GPR151 activ: inactive; FBW7 act: inactive; TEAD-YAP block: inactive; MITF inh: 66; MITF inh conf: inactive; AS interf ctr: inactive

What do the screens show for `Cc1cc(C)n(C(=O)/C=C/c2ccc(Br)cc2)n1`?
GPR151 activ: inactive; FBW7 act: inactive; TEAD-YAP block: inactive; MITF inh: 55.4; MITF inh conf: inactive; AS interf ctr: inactive

What do the screens show for `O=C(Cc1cn2ccsc2n1)N/N=C/c1ccc([N+](=O)[O-])o1`?
GPR151 activ: inactive; FBW7 act: inactive; TEAD-YAP block: inactive; MITF inh: 70; MITF inh conf: 92; AS interf ctr: 40

What do the screens show for `O=C(c1cn(-c2ccccc2)nc1C12CC3CC(CC(C3)C1)C2)N1CCOCC1`?
GPR151 activ: inactive; FBW7 act: inactive; TEAD-YAP block: inactive; MITF inh: 58.9; MITF inh conf: inactive; AS interf ctr: inactive

Results for COCc1cc(C)nc(SCCN(C)C)c1C#N ?
GPR151 activ: inactive; FBW7 act: inactive; TEAD-YAP block: inactive; MITF inh: 51; MITF inh conf: inactive; AS interf ctr: inactive

How did COC(=O)c1c(NS(=O)(=O)c2ccc(NC(C)=O)cc2)sc2c1CCCCC2 do in these assays?
GPR151 activ: inactive; FBW7 act: inactive; TEAD-YAP block: inactive; MITF inh: inactive

What do the screens show for `CCOC(=O)CSc1nc2ccsc2c(=O)n1CCCCCC(=O)NCc1ccc(C)cc1`?
GPR151 activ: inactive; FBW7 act: inactive; TEAD-YAP block: inactive; MITF inh: inactive

Results for CCCC(=O)N1CCc2cc(OC)c(OC)cc2C1C1=C(O)CC(C)(C)CC1=O (stereo not drawn) ?
GPR151 activ: inactive; FBW7 act: inactive; TEAD-YAP block: inactive; MITF inh: inactive

Results for COc1ccc(CN2CCN(C3CCCCC3)CC2)c(OC)c1OC ?
GPR151 activ: inactive; FBW7 act: inactive; TEAD-YAP block: inactive; MITF inh: 76; MITF inh conf: inactive; AS interf ctr: inactive

What do the screens show for `Cc1ccc2nc(NC(=O)c3ccc(S(=O)(=O)N4CCc5ccccc5C4)cc3)sc2c1`?
GPR151 activ: inactive; FBW7 act: inactive; TEAD-YAP block: inactive; MITF inh: inactive

Compound activity from PubChem.
